# The supplement of paper PMC8291772
# ± gives the standard error. Whole data set: some 1,300 sequences, median “fluorescence a.u.” near 420, cut for the highest 2% near 1,100. This excerpt belongs to a sample that is enriched for the highest values.
# Molecular target: terminal deoxynucleotidyl transferase (calf thymus) (UniProt P06526)
# Assay: TdT poly-dT extension signal (Cy3 hybridisation fluorescence, uncapped minus capped) (fluorescence a.u.); higher = more efficient initiation of TdT extension
# Settings: initiator chemistry: 2'-O-methyl-RNA, free 3'-OH (5'-tethered via HEG linker)
# Procedure: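 All mono- to pentamer 2'-O-methyl-RNA initiators were made by photolithographic in situ synthesis (3'-NPPOC amidites, reverse direction, free 3'-OH) on glass on a hexaethylene glycol linker. Each was made in uncapped and DMTr-dT-capped versions, about 11 replicates each. Arrays were extended with calf thymus TdT (0.2 U/uL), 100 uM dTTP and 0.25 mM CoCl2 for 120 min at 37 C, hybridised with an rA18-Cy3 probe and scanned at 532 nm. The value is the mean uncapped minus the mean capped signal. IDs are written 3'->5' and are reversed to 5'->3'; all nucleotides are 2'-OMe.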
# terminal deoxynucleotidyl transferase (calf thymus), sequence (P06526 whole entry): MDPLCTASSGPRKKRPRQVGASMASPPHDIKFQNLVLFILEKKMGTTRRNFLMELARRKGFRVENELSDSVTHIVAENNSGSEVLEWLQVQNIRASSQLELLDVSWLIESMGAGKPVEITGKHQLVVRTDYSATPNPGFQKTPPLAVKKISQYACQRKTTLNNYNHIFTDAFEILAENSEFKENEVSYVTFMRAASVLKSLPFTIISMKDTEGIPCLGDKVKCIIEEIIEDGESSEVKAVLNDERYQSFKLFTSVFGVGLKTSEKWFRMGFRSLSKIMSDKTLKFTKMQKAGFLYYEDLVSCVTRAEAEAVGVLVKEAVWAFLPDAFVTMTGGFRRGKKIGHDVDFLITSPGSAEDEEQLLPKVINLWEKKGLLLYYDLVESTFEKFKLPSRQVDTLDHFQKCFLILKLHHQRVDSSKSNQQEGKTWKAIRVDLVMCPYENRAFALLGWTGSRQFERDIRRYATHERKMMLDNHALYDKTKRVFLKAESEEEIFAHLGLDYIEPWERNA
row,Sequence,TdT poly-dT extension signal
1,GAAAA,1340 ± 160
2,AAAU,568 ± 46
3,AUGUG,141 ± 13
4,UCUG,199 ± 16
5,UUCG,159 ± 17
6,CAAAU,657 ± 54
7,GAUA,432 ± 34
8,GUAUG,157 ± 12
9,CCCAU,552 ± 28
10,CCAAA,1170 ± 64
11,CCCGC,1200 ± 97
12,GAAUU,321 ± 24
13,AGUGC,1230 ± 130
14,CAGGU,493 ± 28
15,GGUGU,484 ± 37
16,GUAAC,558 ± 40
17,CAUG,261 ± 26
18,UUCAU,442 ± 20
19,GCCAA,696 ± 70
20,AGAG,491 ± 39
21,GUUG,156 ± 11
22,CUCC,396 ± 35
23,GUGAA,729 ± 86
24,AAUAA,788 ± 62
25,GUAAU,383 ± 30
26,CAAAG,703 ± 58

row,Sequence,TdT poly-dT extension signal
1,AUACG,244 ± 16
2,GGGGG,472 ± 39
3,AAAAA,1140 ± 80
4,CAAA,1010 ± 77
5,AGGGC,1120 ± 71
6,GAACG,310 ± 29
7,AGUGG,280 ± 18
8,AUUGG,176 ± 11
9,GGUAG,272 ± 28
10,CAGCA,560 ± 60
11,GGGC,1320 ± 130
12,GGUA,376 ± 23
13,CCUAG,353 ± 33
14,UCACC,396 ± 31
15,CCGCG,351 ± 19
16,GGCUA,621 ± 50
17,UGUGA,362 ± 29
18,AUUAU,330 ± 49
19,GAAGC,1060 ± 81
20,ACCAC,681 ± 58
21,CUCUU,266 ± 14
22,GCAAA,1260 ± 170
23,GGAG,374 ± 20
24,CAACA,373 ± 34
25,UCGAU,402 ± 31
26,GGGCG,330 ± 32

row,Sequence,TdT poly-dT extension signal
1,UGCGG,324 ± 29
2,UGGU,453 ± 25
3,CCAAC,725 ± 53
4,CAUU,293 ± 19
5,UUGCU,326 ± 35
6,CAUGG,217 ± 15
7,GUCUG,218 ± 15
8,UAGGG,313 ± 21
9,CAGU,512 ± 30
10,UUUAA,472 ± 39
11,UUUCU,226 ± 34
12,GGCUG,287 ± 31
13,GCGCA,351 ± 19
14,CCUGG,221 ± 18
15,CGCCG,324 ± 46
16,CAAGG,388 ± 18
17,ACAAA,1170 ± 100
18,AACCG,293 ± 26
19,UAAGG,350 ± 28
20,UCGA,592 ± 34
21,CCUA,528 ± 39
22,GGCUU,336 ± 21
23,CCAGC,1240 ± 140
24,CAGC,1170 ± 110
25,CAAGC,1300 ± 67
26,CAUGU,374 ± 35

row,Sequence,TdT poly-dT extension signal
1,AUUC,339 ± 23
2,AGUG,231 ± 23
3,CUUAC,422 ± 38
4,UUUAC,399 ± 22
5,CUCAG,488 ± 37
6,UUCGA,389 ± 32
7,AAAA,1010 ± 74
8,UGGA,586 ± 52
9,CGGCU,341 ± 24
10,UCACG,290 ± 31
11,AGAA,990 ± 120
12,UAACA,312 ± 21
13,UAAGC,1190 ± 89
14,GCAA,841 ± 41
15,CAGGC,1060 ± 81
16,AAGG,383 ± 41
17,ACCAG,559 ± 61
18,UUGG,177 ± 12
19,CGUAC,482 ± 33
20,CCGGC,929 ± 50
21,CAGUC,521 ± 42
22,CACAU,469 ± 23
23,CACGG,422 ± 55
24,ACAGA,899 ± 79
25,CCAG,470 ± 39
26,UCAGC,1040 ± 72

row,Sequence,TdT poly-dT extension signal
1,AAUGC,1140 ± 77
2,GCGC,946 ± 73
3,CGGGC,1070 ± 81
4,GAGGG,362 ± 32
5,GACA,349 ± 28
6,UCGG,302 ± 31
7,AAAGC,1270 ± 67
8,CGAGC,1020 ± 61
9,CGGAG,465 ± 66
10,UCGCU,401 ± 25
11,UGCAA,770 ± 77
12,AAAAG,572 ± 40
13,UAAG,401 ± 44
14,GCAAC,935 ± 81
15,AGAGA,827 ± 77
16,CAAG,600 ± 36
17,AGGAG,436 ± 25
18,GCCGG,264 ± 21
19,CGAU,429 ± 24
20,UCGGU,469 ± 22
21,UCAUU,329 ± 26
22,AAGGC,1170 ± 40
23,UAAAA,1190 ± 120
24,AAUUA,354 ± 22
25,CCACC,410 ± 37
26,CGUUU,232 ± 14

row,Sequence,TdT poly-dT extension signal
1,UGUGC,1360 ± 95
2,UAAA,764 ± 51
3,AACUU,369 ± 22
4,AACGA,620 ± 72
5,UCAGA,821 ± 37
6,AAUGA,403 ± 20
7,AAUUU,252 ± 27
8,GACCA,345 ± 31
9,CAGCU,361 ± 26
10,GAAAG,560 ± 51
11,ACAAG,613 ± 60
12,CUCCG,194 ± 14
13,GAAA,879 ± 110
14,UUCGC,1170 ± 79
15,UGUG,149 ± 15
16,GGGCA,291 ± 26
17,CGUAU,326 ± 32
18,CAAGA,858 ± 93
19,CGUCA,307 ± 18
20,UAAAG,531 ± 53
21,UUAC,418 ± 28
22,ACUCG,256 ± 14
23,GGCGG,310 ± 26
24,AAGAU,506 ± 39
25,AAAG,538 ± 32
26,GGUC,489 ± 33

row,Sequence,TdT poly-dT extension signal
1,CCAGA,833 ± 99
2,GAGGC,1040 ± 84
3,CCAA,1060 ± 95
4,CAGUA,544 ± 58
5,CACA,425 ± 22
6,AACUC,504 ± 22
7,UCCGC,1090 ± 36
8,AAAGU,535 ± 51
9,GGAC,724 ± 120
10,GAAAC,1000 ± 140
11,AUCAG,458 ± 47
12,CGUGA,389 ± 45
13,AAUG,175 ± 23
14,GGCAU,577 ± 48
15,CCUU,343 ± 26
16,CUAGC,785 ± 76
17,AAUAC,583 ± 71
18,AUUCC,377 ± 21
19,CCCCC,425 ± 34
20,GCGGG,285 ± 16
21,UUAUA,375 ± 34
22,UUCGU,500 ± 42
23,AACAG,567 ± 34
24,GCAG,492 ± 30
25,CCCCG,227 ± 18
26,AACUA,675 ± 34

row,Sequence,TdT poly-dT extension signal
1,UACG,231 ± 24
2,CUAUA,436 ± 37
3,CUGUC,440 ± 40
4,GGUG,210 ± 18
5,GACUU,318 ± 22
6,GGAGC,1340 ± 130
7,GCGAA,1000 ± 120
8,UUAGG,271 ± 26
9,CUCGU,483 ± 44
10,AUCAC,729 ± 63
11,GCGGA,554 ± 28
12,UUUCA,224 ± 24
13,CAUGC,1140 ± 140
14,AUAGG,266 ± 22
15,GCCAG,491 ± 83
16,ACAUC,447 ± 23
17,ACCUA,571 ± 34
18,GACGC,1120 ± 110
19,UCAGG,384 ± 36
20,CGCU,427 ± 65
21,AGGAU,433 ± 28
22,GCCG,192 ± 16
23,CAAAA,1140 ± 66
24,GCUUG,230 ± 30
25,UCGC,1140 ± 90
26,UAGU,371 ± 23

row,Sequence,TdT poly-dT extension signal
1,AGAGC,1140 ± 83
2,ACAA,1060 ± 140
3,GAUUA,366 ± 28
4,AGCGA,556 ± 38
5,AGUU,341 ± 23
6,CCCG,312 ± 43
7,CACUG,276 ± 22
8,UACGC,1190 ± 92
9,GGUGC,1450 ± 72
10,AAUGG,219 ± 18
11,CGUG,298 ± 26
12,CGGUU,300 ± 22
13,UGAAA,894 ± 54
14,GUCUA,477 ± 45
15,UCGCA,463 ± 31
16,CCUUC,341 ± 33
17,CGCUG,264 ± 25
18,CGUGC,1220 ± 81
